# From PubChem BioAssay (NCATS)
# Results filed as inconclusive are left out. Where a call stands in place of a potency, no number is given. Unmarked numbers belong to inactive results. Activity calls are given as the source filed them. Calls follow the shape of the dose curve; as a rule, active = well fitted curve in the direction sought with a large enough effect; inconclusive = small, poorly fitted or top-dose-only effect, or another doubt; inactive = no such curve, though single readings can be large; an effect the other way counts as inactive or inconclusive.
# How the values were obtained:
# CRL-7250 = normal cell line; experiment: Cytotoxic Profiling of Annotated Libraries Using Quantitative High-Throughput Screening (AID 1296008); details: Five cell lines viability, CellTiter-Glo ATP luminescence, 48-72 h; max response: active compounds read low; also: nearly all actives have a fitted effect of over 60% in size; also: potency is read from the fitted curve at half-maximal effect
# Procedure, shortened: (§1)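 Compounds were pin-transferred onto cells and incubated 48 or 72 hr at 37 degree Celsius, 95% humidity. CellTiter-Glo was added, plates sat 10 min at room temperature, then ATP-coupled luminescence was imaged as the viability read-out.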
# HEK293 = experiment: as above; details: Five cell lines viability, CellTiter-Glo ATP luminescence, 48-72 h; max response: active compounds read low
# Procedure, shortened: as §1
# HaCat = experiment: as above; details: Five cell lines viability, CellTiter-Glo ATP luminescence, 48-72 h; max response: active compounds read low
# Procedure, shortened: as §1
# KB-3-1 = experiment: as above; details: Five cell lines viability, CellTiter-Glo ATP luminescence, 48-72 h; max response: active compounds read low
# Procedure, shortened: as §1
# NIH3T3 [1] = experiment: as above; details: Five cell lines viability, CellTiter-Glo ATP luminescence, 48-72 h; max response: active compounds read low
# Procedure, shortened: as §1
# NIH3T3 [2] = experiment: qHTS assay to identify novel small-molecules to repurpose for Merkel cell carcinoma treatment (AID 1296009); details: MCC and control cell lines, CellTiter-Glo viability, 72 h; at 44.8 µM (top of the series) unless noted; also: nearly all actives have a fitted effect of over 60% in size
# Procedure, shortened: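 Luminescence from CellTiter-Glo, read 10 min after addition at room temperature, reported viability following a 72 hr, 37 degree celsius treatment with NPC or MIPE compounds in titration; values normalized to plate controls.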
# C33A = experiment: Primary qHTS to identify gynecologic anti-cancer compounds using libraries of approved drugs and bioactive compounds (AID 1345084); details: Gynecologic cancer cell panel viability, ATPlite luminescence, 48 h; series mostly up to 57.5 µM; also: nearly all actives have a fitted effect of over 55% in size; also: potency is read from the fitted curve at half-maximal effect
# Procedure, shortened: (§2)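 In this quantitative HTS, cell killing is estimated from loss of ATP-dependent luciferase light. Cells see five compound concentrations over a 48 h exposure.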
# CAOV3 = experiment: as above; details: Gynecologic cancer cell panel viability, ATPlite luminescence, 48 h; series mostly up to 57.5 µM
# Procedure, shortened: as §2
# CASKI = experiment: as above; details: Gynecologic cancer cell panel viability, ATPlite luminescence, 48 h; series mostly up to 57.5 µM
# Procedure, shortened: as §2
# Es-2 = experiment: as above; details: Gynecologic cancer cell panel viability, ATPlite luminescence, 48 h; series mostly up to 57.5 µM
# Procedure, shortened: as §2
# HeLa = experiment: as above; details: Gynecologic cancer cell panel viability, ATPlite luminescence, 48 h; series mostly up to 57.5 µM
# Procedure, shortened: as §2
# Hek293T = experiment: as above; details: Gynecologic cancer cell panel viability, ATPlite luminescence, 48 h, control line for the selectivity index; series mostly up to 57.5 µM
# Procedure, shortened: as §2
# JEG-3 = experiment: as above; details: Gynecologic cancer cell panel viability, ATPlite luminescence, 48 h; series mostly up to 57.5 µM
# Procedure, shortened: as §2
structure (smiles),measurement,setting,value
C[C@@H]1O[C@@H](O[C@H]2[C@@H]3C=CO[C@@H](O[C@@H]4O[C@H](CO)[C@@H](O)[C@H](O)[C@H]4O)[C@@H]3[C@@]3(CO)O[C@@H]23)[C@H](OC(=O)/C=C/c2ccc(O)cc2)[C@H](O)[C@H]1O,max response,CRL-7250,-20.4%
same,max response,HEK293,-82.6%
same,max response,HaCat,-0.452%
same,max response,KB-3-1,-12.9%
same,outcome,NIH3T3 [1],inactive
same,outcome,NIH3T3 [2],inactive [at 17.4 µM]
same,Potency,C33A,inactive
same,Potency,CAOV3,inactive
same,outcome,CASKI,inactive
same,Potency,Es-2,inactive
same,Potency,HeLa,inactive
same,Potency,Hek293T,inactive
same,Potency,JEG-3,inactive
O=C(/C=C/c1ccc(O)cc1)O[C@@H]1C[C@@](O)(C(=O)O)C[C@@H](O)[C@@H]1O,max response,CRL-7250,-19.8%
same,max response,HEK293,-2.92%
same,max response,HaCat,-16.3%
same,max response,KB-3-1,5.75%
same,outcome,NIH3T3 [1],inactive
same,outcome,NIH3T3 [2],inactive
same,Potency,C33A,inactive
same,Potency,CAOV3,inactive
same,outcome,CASKI,inactive
same,Potency,Es-2,inactive
same,Potency,HeLa,inactive
same,Potency,Hek293T,inactive
same,Potency,JEG-3,inactive
NC(Cc1c[nH]c2ccc(O)cc12)C(=O)O (centres undefined),max response,CRL-7250,-7.16%
same,max response,HEK293,-8.59%
same,max response,HaCat,0.887%
same,outcome,KB-3-1,inactive
same,outcome,NIH3T3 [1],inactive
same,outcome,NIH3T3 [2],inactive
same,Potency,C33A,inactive
same,Potency,CAOV3,inactive
same,outcome,CASKI,inactive
same,Potency,Es-2,inactive
same,Potency,HeLa,inactive
same,Potency,Hek293T,inactive
same,Potency,JEG-3,inactive
CC1=C[C@H](O)[C@H]2C(C)(C)CCC[C@]2(C)[C@@]1(O)CO,max response,CRL-7250,-1.57%
same,max response,HEK293,-4.11%
same,max response,HaCat,3.1%
same,outcome,KB-3-1,inactive
same,outcome,NIH3T3 [1],inactive
same,outcome,NIH3T3 [2],inactive
same,Potency,C33A,inactive
same,Potency,CAOV3,inactive
same,outcome,CASKI,inactive
same,Potency,Es-2,inactive
same,Potency,HeLa,inactive
same,Potency,Hek293T,inactive
same,Potency,JEG-3,inactive
FC(F)(F)Oc1ccc(-c2ccc3nnc(C(F)(F)F)n3c2)cc1,max response,CRL-7250,-1.14%
same,max response,HEK293,-7.41%
same,max response,HaCat,-4.75%
same,outcome,KB-3-1,inactive
same,outcome,NIH3T3 [1],inactive
same,outcome,NIH3T3 [2],inactive
same,Potency,C33A,inactive
same,Potency,CAOV3,inactive
same,outcome,CASKI,inactive
same,Potency,Es-2,inactive
same,Potency,Hek293T,inactive
same,Potency,JEG-3,inactive
COc1cc2nc(=NC(=O)c3cccnc3)n3c(c2cc1OC)NCC3,max response,CRL-7250,4.99%
same,max response,HEK293,-3.57%
same,Potency,HaCat,16.4 µM (active)
same,outcome,KB-3-1,inactive
same,outcome,NIH3T3 [1],inactive
same,outcome,NIH3T3 [2],inactive
same,Potency,C33A,inactive
same,Potency,CAOV3,inactive
same,outcome,CASKI,inactive
same,Potency,Es-2,inactive
same,Potency,HeLa,inactive
same,Potency,Hek293T,inactive
same,Potency,JEG-3,inactive
C#CCCCn1cc(-c2cccc3c2N[C@@H](C)CC(=O)N3)cn1,Potency,CRL-7250,18.4 µM (active)
same,max response,HEK293,-6.8%
same,max response,HaCat,-14.3%
same,outcome,KB-3-1,inactive
same,outcome,NIH3T3 [1],inactive
same,outcome,NIH3T3 [2],inactive
same,Potency,C33A,inactive
same,Potency,CAOV3,inactive
same,outcome,CASKI,inactive
same,Potency,Es-2,inactive
same,Potency,HeLa,28.2 µM (active)
same,Potency,Hek293T,inactive
same,Potency,JEG-3,inactive
Cc1nnc(-c2sc(NC(=O)[C@H](C(C)C)n3c(=O)[nH]c4ccccc4c3=O)nc2C)o1,max response,CRL-7250,-59.8%
same,max response,HEK293,-6.7%
same,max response,HaCat,-23.8%
same,max response,KB-3-1,8.7%
same,outcome,NIH3T3 [1],inactive
same,outcome,NIH3T3 [2],inactive
same,Potency,C33A,inactive
same,Potency,CAOV3,inactive
same,outcome,CASKI,inactive
same,Potency,HeLa,inactive
same,Potency,Hek293T,inactive
same,Potency,JEG-3,inactive
C[C@@]1(O)[C@H](O)[C@@H](CO)O[C@H]1n1cnc2c(=O)[nH]c(N)nc21,max response,CRL-7250,0.111%
same,max response,HEK293,0.681%
same,max response,HaCat,-4.96%
same,outcome,KB-3-1,inactive
same,outcome,NIH3T3 [1],inactive
same,outcome,NIH3T3 [2],inactive
same,Potency,C33A,inactive
same,Potency,CAOV3,inactive
same,outcome,CASKI,inactive
same,Potency,Es-2,inactive
same,Potency,HeLa,inactive
same,Potency,Hek293T,inactive
same,Potency,JEG-3,inactive
CC(C)=CCC[C@](C)(O[C@@H]1O[C@H](CO)[C@@H](O)[C@H](O)[C@H]1O)[C@H]1CC[C@]2(C)[C@@H]1[C@H](O)CC1[C@@]3(C)CC[C@H](O)C(C)(C)C3[C@@H](O[C@@H]3O[C@H](CO)[C@@H](O)[C@H](O)[C@H]3O[C@@H]3O[C@@H](C)[C@H](O)[C@@H](O)[C@H]3O)C[C@]12C (some centres undefined),max response,CRL-7250,-1.6%
same,max response,HEK293,-1.21%
same,max response,HaCat,-12.1%
same,max response,KB-3-1,8.47%
same,outcome,NIH3T3 [1],inactive
same,outcome,NIH3T3 [2],inactive [at 9.27 µM]
same,"activity change, negative = cytotoxicity",C33A,-11.8% [at 11.6 µM]
same,"activity change, negative = cytotoxicity",CAOV3,-9.95% [at 11.6 µM]
same,"activity change, negative = cytotoxicity",CASKI,-3.66% [at 11.6 µM]
same,"activity change, negative = cytotoxicity",Es-2,5.12% [at 11.6 µM]
same,"activity change, negative = cytotoxicity",HeLa,11.5% [at 11.6 µM]
same,"activity change, negative = cytotoxicity",Hek293T,-2.65% [at 11.6 µM]
same,"activity change, negative = cytotoxicity",JEG-3,-0.108% [at 11.6 µM]
CC(C)c1ccc2c(c1)[C@H](O)CC1[C@@](C)(C(=O)O)CCC[C@]21C (some centres undefined),max response,CRL-7250,-0.592%
same,max response,HEK293,-18.5%
same,max response,HaCat,-16.8%
same,max response,KB-3-1,-0.988%
same,outcome,NIH3T3 [1],inactive
same,outcome,NIH3T3 [2],inactive
same,Potency,C33A,inactive
same,Potency,CAOV3,inactive
same,outcome,CASKI,inactive
same,Potency,Es-2,inactive
same,Potency,HeLa,inactive
same,Potency,Hek293T,inactive
same,Potency,JEG-3,inactive
C/C(=C\CC/C(C)=C/CC[C@]1(C)CCc2cc(O)cc(C)c2O1)CC/C=C(\C)C(=O)O,max response,CRL-7250,0.272%
same,max response,HEK293,-1.65%
same,max response,HaCat,4.26%
same,max response,KB-3-1,-3.09%
same,outcome,NIH3T3 [1],inactive
same,outcome,NIH3T3 [2],inactive [at 17.4 µM]
same,Potency,C33A,inactive
same,Potency,CAOV3,inactive
same,outcome,CASKI,inactive
same,Potency,Es-2,inactive
same,Potency,HeLa,inactive
same,Potency,Hek293T,inactive
same,Potency,JEG-3,inactive
